# From PubChem BioAssay (NCATS)
# Records with an inconclusive call do not appear. Where a call stands in place of a potency, no number is given. The source made the active and inactive calls. Calls come from the whole dose curve; as a rule, active = well fitted inhibition curve with a large enough effect; inconclusive = small, poorly fitted or top-dose-only effect; inactive = flat fitted curve, though single readings scatter.
# Target: Glutathione peroxidase 1 (Homo sapiens) (UniProt P07203)
# Test: Primary qHTS Assay for Inhibitors of Recombinant Selenoprotein Glutathione Peroxidase 1 (GPX1) (AID 1845191); note: nearly all actives have a fitted effect of over 65% in size
# Settings: recombinant GPX1, GR-coupled NADPH fluorescence, 15 min; series mostly up to 48.8 µM
# Procedure, shortened: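 Recombinant GPX1 (10 nM final) was preincubated with compound for 30 min at room temperature, then reacted with 1 mM GSH, 0.5 mM CHP, 0.5 mM NADPH and 100 nM glutathione reductase; NADPH fluorescence (340/450 nm) was read at 0 and 15 min.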
# Chain of Glutathione peroxidase 1 (Homo sapiens) (P07203 whole entry, looked up): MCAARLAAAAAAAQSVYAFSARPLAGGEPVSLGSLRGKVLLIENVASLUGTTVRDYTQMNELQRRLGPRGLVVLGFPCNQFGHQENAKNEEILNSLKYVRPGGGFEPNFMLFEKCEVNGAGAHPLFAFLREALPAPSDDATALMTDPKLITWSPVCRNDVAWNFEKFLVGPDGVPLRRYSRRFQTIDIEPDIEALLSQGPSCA
row,SMILES,Potency
1,O=C(/C=C/c1c(C(=O)O)[nH]c2cc(Cl)cc(Cl)c12)Nc1ccccc1,inactive
2,Cn1ccnc1CCOC(c1cc2nccc(C(=O)O)c2[nH]1)c1ccccc1Cl (stereo unspecified),inactive
3,CC(=O)c1c(O)cc2cccc3c2c1CC(C)(O)O3 (stereo unspecified),inactive
4,CC(=O)OCC1=C[C@H](O)[C@@H]2C(C(=O)O)=CO[C@@H](O[C@@H]3O[C@H](CO)[C@@H](O)[C@H](O)[C@H]3O)[C@H]12,inactive
5,C[C@@H]1O[C@@H](O[C@@H]2[C@@H](O)[C@@H](O)[C@H](O[C@@H]3[C@@H](O)[C@@H](O[C@]4(CO)O[C@H](CO)[C@@H](O)[C@@H]4OC(=O)/C=C/c4ccc(O)cc4)O[C@H](CO)[C@H]3OC(=O)/C=C/c3ccc(O)cc3)O[C@H]2C)[C@H](O)[C@H](O)[C@H]1O,inactive
6,C[C@@H](Nc1cc(NS(=O)(=O)N2CCC2)nc(SCc2cccc(F)c2F)n1)[C@@H](O)CO,inactive
7,C=C1CC2[C@]3(C)C(=C(O)C(=O)[C@@]2(C)[C@]2(C(=O)OC)C(=O)C(C)OC(=O)[C@@]12C)C(C)(C)C(=O)CC3O (stereo partly specified),inactive
8,CNC(=O)COC(=O)NCCC1CCN(c2cccc(C)n2)CC1,inactive
9,CC(=O)OCC(=O)O[C@@H]1[C@H]2[C@@H](OC(=O)c3ccccc3)[C@@H](C)C[C@]2(O)[C@H](OC(C)=O)C2(C)[C@H]3CC(C)(C)C(=O)[C@@H]3CC1(OC(C)=O)[C@@H]2OC(C)=O (stereo partly specified),inactive
10,Clc1ccc(CN[C@H]2CCN(c3ncc(Br)cn3)C2)c(Cl)c1,inactive
11,O=C(/C=C/c1ccc(O)cc1)OC[C@]12O[C@H]1[C@@H](O)[C@@H]1C=CO[C@@H](O[C@@H]3O[C@H](CO)[C@@H](O)[C@H](O)[C@H]3O)[C@@H]12,inactive
